Assay results reported in PubChem BioAssay (NCATS).
Inconclusive results are not listed. The source made the active and inactive calls. Unless noted, how the calls were made is not given here.

Columns and labels:
[1] = qHTS assay for cell viability of the p53RE-bla HCT-116 cell line (AID 743292; active means well fitted curve in the direction sought with a large enough effect; an effect the other way counts as inactive or inconclusive; further: on the % scale 0 is the no-effect control and ±100 the full control effect; nearly all actives have a fitted effect of over 55% in size)
Method in brief: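 CellSensor p53RE-bla HCT-116 cells, 4,000/well, preincubated 5 h at 37 C, then exposed to compounds in DMSO for 16 h at 37 C. Viability read as CellTiter-Glo luminescence (intracellular ATP) after 30 min at room temperature.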

[2] = qHTS profiling of the MIPE4 collection as inhibitors of Plasmodium falciparum (3D7) proliferation (AID 743344);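 further: scaled between DMSO vehicle wells and 0.29 µM artemisinin as full inhibition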; conditions: P. falciparum 3D7 in erythrocytes, SYBR Green DNA fluorescence, 72 h; at 28.5 µM (top of the series) unless noted
Method in brief: (§1)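 Erythrocytes infected with P. falciparum (0.3% parasitemia, 2.5% hematocrit) incubated with compounds 72 h at 37 C, 5% CO2. Lysis with saponin/Triton buffer containing SYBR Green I, overnight at room temperature in the dark; DNA fluorescence (485/535 nm) normalised to 0.29 uM artemisinin and DMSO.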

[3] = qHTS profiling of the MIPE4 collection as inhibitors of Plasmodium falciparum (DD2) proliferation (AID 743345); conditions: P. falciparum Dd2 in erythrocytes, SYBR Green DNA, 72 h; at 28.5 µM (top of the series) unless noted
Method in brief: as §1

[4] = qHTS profiling of the MIPE4 collection as inhibitors of Plasmodium falciparum (DD2) proliferation (Rep 2) (AID 743346); conditions: P. falciparum Dd2 in erythrocytes, SYBR Green DNA, 72 h; at 28.5 µM (top of the series) unless noted
Method in brief: as §1

[5] = qHTS profiling of the MIPE4 collection as inhibitors of Plasmodium falciparum (HB3) proliferation (AID 743347);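 further: plate controls were DMSO vehicle wells for no effect and artemisinin wells for full effect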; conditions: P. falciparum HB3 in erythrocytes, SYBR Green DNA, 72 h; at 28.5 µM (top of the series) unless noted
Method in brief: as §1

[6] = High-throughput drug toxicity screening in the BPDCN cell line Gen2.2 (AID 1224824); conditions: Gen2.2 BPDCN cells; at 45.8 µM (top of the series) unless noted;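 further: cells exposed to compounds for 48 h before reading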
Method in brief: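 Gen2.2, 500 cells/well, phenol red-free RPMI/10% FBS/Pen-Strep; 48 h cpd, 37 °C/5% CO2; CTG lum, 15 min RT. Norm: DMSO = 100%, bortezomib 9.2 uM final = 0%.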

[7] = High-throughput drug toxicity screening in the BPDCN cell line Cal-1 (AID 1224825); conditions: Cal-1 BPDCN cell viability, qHTS; at 45.8 µM (top of the series) unless noted
Method in brief: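 Cal-1 cells, 500 per well in phenol-red-free RPMI with 10% FBS, exposed to compounds for 48 hours at 37C, 5% CO2. Viability read by CellTiter-Glo luminescence; percent activity normalized to DMSO (100%) and 9.2 uM bortezomib final (0%).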

[8] = qHTS profiling for inhibitors of Plasmodium falciparum (3D7) proliferation (AID 743322);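 further: infected erythrocytes exposed to compound for 72 h before lysis; 100% = DMSO vehicle wells and 0% = 0.29 µM artemisinin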; conditions: P. falciparum 3D7 proliferation; at 28.7 µM (top of the series)
Method in brief: as §1

[9] = qHTS profiling for inhibitors of Plasmodium falciparum (DD2) proliferation (AID 743323); conditions: lower = more inhibition; at 28.7 µM (top of the series)
Method in brief: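 SYBR Green fluorescence (ex 485, em 535 nm) of lysed cultures gives parasite DNA content; wells normalized to artemisinin (0.29 uM) and DMSO controls. Infected red cells: 0.3% parasitemia, 2.5% hematocrit, 72 h, 37 C.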

[10] = qHTS profiling for inhibitors of Plasmodium falciparum (HB3) proliferation (AID 743324; active means well fitted curve in the direction sought with a large enough effect; an effect the other way counts as inactive or inconclusive;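 further: 100% = DMSO vehicle wells and 0% = artemisinin-treated control wells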); conditions: Plasmodium falciparum HB3 blood-stage proliferation; at 28.7 µM (top of the series)
Method in brief: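 P. falciparum HB3 grown in erythrocytes (0.3% parasitemia, 2.5% hematocrit final) with compound for 72 h at 37 C, 5% CO2. Parasite DNA detected by SYBR Green after saponin/triton lysis overnight; normalized to 0.29 uM artemisinin and DMSO.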

| Compound | Potency [1] | parasite growth, % of DMSO control [2] | parasite growth remaining, % of DMSO control (lower = more inhibition) [3] | parasite growth, % of control (lower = inhibition) [4] | growth, % of control [5] | cell viability, % of control (lower = more cytotoxic) [6] | viability (% of control) [7] | remaining parasite growth % (stronger effect = lower value) [8] | activity, percent of control [9] | remaining proliferation (% of control), lower = more inhibition [10] |
| --- | --- | --- | --- | --- | --- | --- | --- | --- | --- | --- |
| O=C(N[C@H](CO)[C@H](O)c1ccc([N+](=O)[O-])cc1)C(Cl)Cl | inactive | 94.4% | 100% | 83.1% | 105% | 136% | 116% |  |  |  |
| O=C(O)CSCC(=O)NC1CCSC1=O (stereo not drawn) |  | 102% | 139% | 124% |  | 118% | 112% |  |  |  |
| COc1ccc(-c2ccc3cc(C(=O)O)ccc3c2)cc1C12CC3CC(CC(C3)C1)C2 |  | 66.2% | 98.8% | 58.3% |  | 521% | 112% |  |  |  |
| N[C@@H](Cc1ccc(O)c(O)c1)C(=O)O | inactive | 85.4% | 114% | 64.9% | 84% | 94.2% | 93.8% |  |  |  |
| COc1ccc(C(=O)CC(=O)c2ccc(C(C)(C)C)cc2)cc1 |  | 9.04% | 88.2% | 6.24% |  | 5.71% | 5.54% |  |  |  |
| CC1=CC(=O)c2ccccc2C1=O |  | 40.3% | 48% | 10.3% |  | 2.97% | 1.39% | 0.179% | 0.841% | 4.17% |
| O=C(O)c1cc(=O)[nH]c(=O)[nH]1 | inactive | 101% | 144% | 89% | 107% | 184% | 128% |  |  |  |
| CC1=NN(c2ccccc2)C(=O)C1 | inactive | 89.4% | 94.6% | 86.2% | 103% | 112% | 99.8% |  |  |  |
| Cc1c(-c2ccc(O)cc2)n(Cc2ccc(OCCN3CCCCCC3)cc2)c2ccc(O)cc12 |  |  |  |  |  | 158% | 121% |  |  |  |
| CC(=O)[C@H]1CC[C@H]2[C@@H]3CCC4=CC(=O)CC[C@]4(C)[C@H]3CC[C@]12C | inactive |  |  |  |  | 83% | 79.9% |  |  |  |
| CCCN[C@H]1CCc2nc(N)sc2C1 |  | 5.95% | 92.8% | 8.29% |  | 133% | 78% |  |  |  |
| CN1CCN(c2c(F)cc3c(=O)c(C(=O)O)cn(CCF)c3c2F)CC1 |  | 86.6% | 95.4% | 106% |  | 140% | 98.4% |  |  |  |
| CC[C@H](C)C(=O)O[C@H]1C[C@@H](C)C=C2C=C[C@H](C)[C@H](CC[C@@H]3C[C@@H](O)CC(=O)O3)[C@H]21 | inactive |  | 103% | 83.7% |  | 8.11% | 84.4% |  |  |  |
| O=C(O)CCn1c2c(c3ccccc31)C[C@H](NS(=O)(=O)c1ccc(F)cc1)CC2 |  |  |  |  |  | 124% | 118% |  |  |  |
| NNC(=O)c1ccncc1 | inactive | 5.29% | 8.99% | 8.5% | 2.55% | 88.1% | 99.3% |  |  |  |
| CC(=O)CC(c1ccccc1)c1c(O)c2ccccc2oc1=O (stereo not drawn) | inactive |  |  |  |  | 66.7% | 60.3% |  |  |  |
